Results published in PubChem BioAssay.
The source made the active and inactive calls.

Tests used:
[1] = small molecules captured by biotinylated probe aFSTL3 – biochemical, small-molecule microarray, fluorescence 635/667, stem cell growth factor project, primary screen (AID 1064); conditions: higher = more signal;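 also: measures binding of the biotinylated anti-FSTL3 antibody to printed compounds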
[2] = binders from COS7 lysate, DM2A8 probe, primary screen, torsin A project, cell lysate, small-molecule microarray, fluorescence 635/667 (AID 1065); conditions: higher = more signal, COS7 lysate expressing mutant human TOR1A
[3] = small molecules captured by biotinylated probe aFGF2 – biochemical, small-molecule microarray, fluorescence 635/667, stem cell growth factor project, primary screen (AID 1067); conditions: higher = more signal;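 also: measures binding of biotinylated aFGF2 protein to printed compounds on slides; z-score merges feature fluorescence and signal-to-noise across triplicate slides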
[4] = small molecules captured by biotinylated probe aFGF10 – biochemical, small-molecule microarray, fluorescence 635/667, stem cell growth factor project, primary screen (AID 1071); conditions: higher = more signal;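 also: score merges 667 nm spot intensity and signal to noise from triplicate slides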
[5] = target: Neurogenic locus notch homolog protein 2 (Homo sapiens) (UniProt Q04721); experiment: small molecules binding Notch2 protein – biochemical, small-molecule microarray, 635 nm fluorescence, stem cell growth factors, primary screen (AID 1073); conditions: higher = more signal
Sequence of Neurogenic locus notch homolog protein 2 (Homo sapiens) (Q04721 whole entry, looked up, canonical isoform): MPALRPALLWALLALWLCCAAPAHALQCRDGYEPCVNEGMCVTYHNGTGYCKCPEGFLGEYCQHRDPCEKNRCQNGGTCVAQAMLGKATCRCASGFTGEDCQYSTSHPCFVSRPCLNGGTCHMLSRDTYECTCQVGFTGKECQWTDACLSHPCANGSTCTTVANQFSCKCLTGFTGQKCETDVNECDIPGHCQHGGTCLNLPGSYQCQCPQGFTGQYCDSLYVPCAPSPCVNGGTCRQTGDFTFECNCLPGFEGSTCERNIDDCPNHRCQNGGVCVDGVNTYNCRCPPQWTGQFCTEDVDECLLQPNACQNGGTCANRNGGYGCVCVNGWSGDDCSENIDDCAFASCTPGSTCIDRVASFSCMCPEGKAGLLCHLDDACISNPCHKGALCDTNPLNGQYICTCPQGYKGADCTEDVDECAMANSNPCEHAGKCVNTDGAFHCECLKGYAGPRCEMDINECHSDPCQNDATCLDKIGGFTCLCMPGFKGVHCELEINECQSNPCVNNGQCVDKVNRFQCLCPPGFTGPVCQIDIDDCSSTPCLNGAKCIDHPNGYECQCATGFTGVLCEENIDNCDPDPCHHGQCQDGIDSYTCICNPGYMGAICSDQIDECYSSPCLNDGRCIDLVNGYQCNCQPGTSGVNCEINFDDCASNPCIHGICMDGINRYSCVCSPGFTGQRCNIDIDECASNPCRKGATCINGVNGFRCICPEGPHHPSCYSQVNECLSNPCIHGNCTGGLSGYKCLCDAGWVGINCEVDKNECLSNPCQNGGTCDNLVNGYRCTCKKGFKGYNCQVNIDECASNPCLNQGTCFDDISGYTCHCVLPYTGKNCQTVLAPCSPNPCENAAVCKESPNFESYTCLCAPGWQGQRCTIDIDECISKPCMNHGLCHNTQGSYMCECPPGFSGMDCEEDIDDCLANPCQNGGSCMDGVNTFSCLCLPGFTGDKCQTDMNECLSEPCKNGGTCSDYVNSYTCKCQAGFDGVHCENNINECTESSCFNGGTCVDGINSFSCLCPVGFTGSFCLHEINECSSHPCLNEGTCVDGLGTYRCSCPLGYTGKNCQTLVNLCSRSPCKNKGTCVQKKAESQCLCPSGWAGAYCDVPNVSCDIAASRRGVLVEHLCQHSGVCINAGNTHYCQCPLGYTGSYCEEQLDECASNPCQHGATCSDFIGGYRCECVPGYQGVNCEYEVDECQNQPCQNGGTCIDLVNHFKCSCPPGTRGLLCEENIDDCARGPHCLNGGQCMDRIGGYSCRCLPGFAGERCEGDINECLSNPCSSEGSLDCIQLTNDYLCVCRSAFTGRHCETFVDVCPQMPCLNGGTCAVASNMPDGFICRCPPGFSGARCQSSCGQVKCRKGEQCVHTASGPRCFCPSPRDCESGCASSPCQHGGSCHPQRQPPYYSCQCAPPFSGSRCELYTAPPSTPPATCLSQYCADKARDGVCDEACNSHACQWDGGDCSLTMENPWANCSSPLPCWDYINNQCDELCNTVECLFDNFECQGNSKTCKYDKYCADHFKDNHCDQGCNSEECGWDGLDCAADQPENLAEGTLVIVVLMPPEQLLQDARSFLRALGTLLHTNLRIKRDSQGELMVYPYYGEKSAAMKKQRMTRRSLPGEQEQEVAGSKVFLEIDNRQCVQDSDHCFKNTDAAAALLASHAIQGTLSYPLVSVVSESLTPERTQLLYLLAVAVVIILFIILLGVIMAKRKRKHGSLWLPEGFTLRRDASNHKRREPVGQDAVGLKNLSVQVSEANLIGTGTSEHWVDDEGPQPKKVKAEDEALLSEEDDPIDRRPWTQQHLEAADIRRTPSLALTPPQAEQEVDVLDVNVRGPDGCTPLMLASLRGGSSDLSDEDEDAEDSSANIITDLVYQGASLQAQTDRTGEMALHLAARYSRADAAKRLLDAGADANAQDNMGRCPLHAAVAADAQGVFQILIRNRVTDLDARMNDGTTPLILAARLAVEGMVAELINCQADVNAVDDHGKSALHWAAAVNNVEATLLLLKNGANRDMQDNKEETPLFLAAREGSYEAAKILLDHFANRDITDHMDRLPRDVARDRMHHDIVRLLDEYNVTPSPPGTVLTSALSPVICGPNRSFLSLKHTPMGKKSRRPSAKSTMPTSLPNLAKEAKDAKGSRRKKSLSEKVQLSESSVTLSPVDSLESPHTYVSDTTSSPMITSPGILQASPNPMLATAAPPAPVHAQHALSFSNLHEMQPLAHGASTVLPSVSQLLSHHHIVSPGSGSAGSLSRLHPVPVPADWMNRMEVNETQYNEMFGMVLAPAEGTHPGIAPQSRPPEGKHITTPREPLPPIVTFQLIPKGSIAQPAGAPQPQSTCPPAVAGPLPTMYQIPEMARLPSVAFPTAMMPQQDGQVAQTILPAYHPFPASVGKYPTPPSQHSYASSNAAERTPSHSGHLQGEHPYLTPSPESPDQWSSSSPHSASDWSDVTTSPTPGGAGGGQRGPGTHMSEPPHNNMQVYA

[6] = target: Pro-neuregulin-1, membrane-bound isoform (Homo sapiens) (UniProt Q02297); experiment: small molecules binding neuregulin-1 protein – biochemical, small-molecule microarray, fluorescence 635/667, psychiatric disease protein project, primary screen (AID 1075); conditions: NRG1 binding, 635 nm fluorescence, higher = more signal;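 also: score combines 667 nm spot fluorescence with signal to noise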
Sequence of Pro-neuregulin-1, membrane-bound isoform (Homo sapiens) (Q02297 whole entry, looked up, the tested form may be a part, canonical isoform): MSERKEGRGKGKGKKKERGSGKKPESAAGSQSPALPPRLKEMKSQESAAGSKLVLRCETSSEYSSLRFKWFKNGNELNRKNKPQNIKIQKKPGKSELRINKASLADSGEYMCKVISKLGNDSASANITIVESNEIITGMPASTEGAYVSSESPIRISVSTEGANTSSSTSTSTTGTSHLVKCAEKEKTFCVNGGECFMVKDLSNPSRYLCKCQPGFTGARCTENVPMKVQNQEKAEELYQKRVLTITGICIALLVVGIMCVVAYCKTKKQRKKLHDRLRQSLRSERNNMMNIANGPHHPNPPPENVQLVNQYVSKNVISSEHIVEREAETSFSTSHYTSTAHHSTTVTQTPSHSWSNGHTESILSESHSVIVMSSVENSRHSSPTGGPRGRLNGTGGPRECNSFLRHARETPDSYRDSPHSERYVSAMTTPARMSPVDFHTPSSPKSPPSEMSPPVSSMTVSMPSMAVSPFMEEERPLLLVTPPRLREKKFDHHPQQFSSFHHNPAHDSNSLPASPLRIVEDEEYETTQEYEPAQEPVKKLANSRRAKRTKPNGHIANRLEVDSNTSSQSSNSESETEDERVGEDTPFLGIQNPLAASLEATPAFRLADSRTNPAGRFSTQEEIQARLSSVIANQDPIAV

[7] = test system: Neuregulin-1 EGF-like domain; experiment: small molecules binding NRG1 EGF domain – biochemical, small-molecule microarray, 635 nm fluorescence, primary screen (AID 1081); conditions: higher = more signal;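 also: binding of the protein to compounds printed on small-molecule microarray slides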
[8] = FRG1 expression reporter modulators in myotubes – cell-based, C2C12 myotubes, firefly/Renilla luciferase, luminescence, FRG1 inhibition for FSHD, primary screen (AID 1084); conditions: FRG1 promoter luciferase, higher = more signal, called active from +8 up or from −8 down
[9] = small molecules captured by biotinylated probe aFST – biochemical, small-molecule microarray, fluorescence 635/667, stem cell growth factor project, primary screen (AID 1086); conditions: higher = more signal;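 also: score merges 667 nm fluorescence with signal-to-noise of each printed compound spot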
[10] = binders of probe aHhip on microarray, primary screen, stem cell growth factor project, biochemical, small-molecule microarray, fluorescence 635/667 (AID 1087); conditions: higher = more signal;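 also: score merges spot fluorescence at 667nm with spot signal to noise ratio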
[11] = test system: PRMT1 (protein arginine N-methyltransferase 1); experiment: small molecules binding arginine methyltransferase PRMT1 – biochemical, small-molecule microarray, 635 nm fluorescence, primary screen (AID 1088); conditions: higher = more signal;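 also: binding of Prmt1 protein to compounds spotted on small-molecule microarray slides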
[12] = growth effects on S. cerevisiae YJM789 – YJM789 clinical isolate, OD600, 24 h, basal, primary screen (AID 1089); conditions: higher = more signal, called active from +8 up or from −8 down;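 also: growth of clinical yeast isolate S. cerevisiae YJM 789 seeded 1000 cells per well; test concentration not given here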
[13] = S. pombe growth modifiers, basal conditions – strain 972, OD600, 24 h, no modulator, primary screen (AID 1090);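 also: basal condition with compound alone and no growth modifier present; test concentration not given here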; conditions: S. pombe 972 growth, higher = more signal, called active from +8 up or from −8 down
[14] = budding yeast growth modifiers under rapamycin – strain BY4716, OD600, 96 h, primary screen (AID 1091); also: test concentration not given here; conditions: S. cerevisiae BY4716 + rapamycin, higher = more signal, called active from +8 up or from −8 down
[15] = target: Torsin-1A-interacting protein 2 (Homo sapiens) (UniProt Q8NFQ8); experiment: small molecules binding lysate-expressed LULL1 – cell lysate, human LULL1 lysate, 635/667 nm fluorescence, primary screen (AID 1092); conditions: small-molecule microarray, hLULL1 lysate binding, 635 nm fluorescence; higher = more signal;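 also: probe is lysate of COS7 cells overexpressing human LULL1; score merges per-feature 667 nm fluorescence with signal-to-noise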
Sequence of Torsin-1A-interacting protein 2 (Homo sapiens) (Q8NFQ8 whole entry, looked up): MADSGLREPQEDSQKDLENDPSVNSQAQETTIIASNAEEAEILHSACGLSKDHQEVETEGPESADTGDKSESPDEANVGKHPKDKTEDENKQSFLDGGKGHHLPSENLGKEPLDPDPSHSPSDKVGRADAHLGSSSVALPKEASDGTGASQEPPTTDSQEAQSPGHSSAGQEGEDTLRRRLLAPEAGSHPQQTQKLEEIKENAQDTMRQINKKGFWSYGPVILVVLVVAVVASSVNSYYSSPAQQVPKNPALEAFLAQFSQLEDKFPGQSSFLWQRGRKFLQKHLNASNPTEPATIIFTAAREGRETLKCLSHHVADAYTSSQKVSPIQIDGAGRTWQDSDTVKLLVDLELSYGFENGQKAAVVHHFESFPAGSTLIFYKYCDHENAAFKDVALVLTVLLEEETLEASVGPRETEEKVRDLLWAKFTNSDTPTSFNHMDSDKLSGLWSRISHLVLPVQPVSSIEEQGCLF

[16] = optical density change of DRC41 E. coli – strain DRC41, OD650, 24 h, E. coli filamentation project, primary screen (AID 1093);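 also: MC1000 strain lacking acrAB efflux and sulA so SOS filamentation is blocked; test concentration not given here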; conditions: E. coli DRC41 growth, higher = more signal, called active from +8 up or from −8 down
[17] = probe aLefty2 binding to arrayed compounds – biochemical, biotinylated probe, 635/667 nm fluorescence, primary screen (AID 1094); conditions: small-molecule microarray, higher = more signal;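 also: score merges spot fluorescence near 667 nm with spot signal-to-noise ratio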
[18] = test system: Noggin (protein binding on small-molecule microarray); experiment: small molecules binding Noggin protein – biochemical, 635/667 nm fluorescence, primary screen (AID 1095); conditions: 635 nm fluorescence, higher = more signal;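 also: score merges 667 nm feature fluorescence with signal to noise over triplicate slides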
[19] = target: Neurogenic locus notch homolog protein 3 (Homo sapiens) (UniProt Q9UM47); experiment: small molecules binding NOTCH3 protein – biochemical, 635/667 nm fluorescence, primary screen (AID 1096); conditions: small-molecule microarray, 635 nm fluorescence, higher = more signal
[20] = probe aEGFR binding to arrayed compounds – biochemical, biotinylated probe, 635/667 nm fluorescence, primary screen (AID 1097); conditions: small-molecule microarray, higher = more signal;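 also: probe is a biotinylated anti-EGFR antibody binding compounds printed on slides; score combines fluorescence near 667 nm and signal to noise of each spot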

Structure (SMILES)	composite z-score [1]	composite z-score [2]	composite z-score [3]	composite z-score [4]	composite z-score [5]	composite z-score [6]	composite z-score [7]	z-score [8]	composite z-score [9]	composite z-score [10]	composite z-score [11]	z-score [12]	z-score [13]	z-score [14]	composite z-score [15]	z-score [16]	composite z-score [17]	composite z-score [18]	composite z-score [19]	composite z-score [20]
CCOC(=O)C[C@H]1[C@H](OC(=O)Cc2ccc3c(c2)OCO3)[C@@H](NC(=O)c2ccc3ccccc3c2)c2cc(OCCCO)ccc2N1C(=O)c1ccccc1	-0.397	0.0993	-0.14	0.284	0.642	0.376	1.13	0.12 (inactive)	0.254	0.0373	0.745	-0.0607 (inactive)	0.175 (inactive)	0.954 (inactive)	1.69	1.35 (inactive)	-0.0961	0.329	0.742	-0.0225
COc1ccc([Si](C)(C)[C@H]2[C@H](CC(=O)N3Cc4ccccc4C[C@H]3CO)O[C@@]3(C(=O)N(Cc4ccc(N5CCC5=O)cc4)c4ccccc43)[C@@H]2C)cc1	0.061	0.859	0.0967	0.265	0.198	1.08	1.2	-4.57 (inactive)	0.983	0.115	1.54	-1.57 (inactive)	0.52 (inactive)	0.98 (inactive)	2.6	1.65 (inactive)	0.148	1.57	1.14	0.0321
CC(CO)N1C(=O)[C@@H]2C3C(=O)OCCC/C=C\[C@H]3OC23C=CCN(c2ccc4ccccc4c2)C(=O)[C@@H]13 (stereo not given in full)	0.122	-0.933	-0.118	-0.594	-0.874	0.168	1.26	-0.775 (inactive)	-0.576	-0.0994	0.0691	-0.531 (inactive)	-0.743 (inactive)	-0.0295 (inactive)	-0.504	0.0095 (inactive)	-0.0516	-0.871	-0.341	-0.18
COc1cc(CO)cc(I)c1O[C@H]1C=C(C(=O)NCCO)C[C@@H](N(CCN2CCOCC2)C(=O)C2CCOC2)[C@@H]1O (stereo not given in full)	-0.458	0.158	-0.12	0.501	-0.0056	-0.0813	-0.479	-1.22 (inactive)	0.0409	1.25	0.815	-0.263 (inactive)	-0.62 (inactive)	-0.679 (inactive)	-0.367	2.36 (inactive)	-0.0636	0.407	0.51	-0.099
COc1ccc([Si](C)(C)[C@@H]2[C@@H](CC(=O)N3Cc4ccccc4C[C@H]3CO)O[C@]3(C(=O)N(C)c4c(Br)cc(C)cc43)[C@H]2C)cc1	-0.184	1.03	-0.083	0.441	0.557	0.815	1.12	-3.35 (inactive)	0.16	-0.0672	1.54	-0.069 (inactive)	1.2 (inactive)	2.03 (inactive)	1.84	0.064 (inactive)	-0.174	1.55	1.12	-0.0409
COC(=O)C(CC#Cc1ccc2c(c1)[C@]1(C(=O)N2)[C@H](C(=O)O)[C@H]2C(=O)O[C@H](c3ccccc3)[C@H](c3ccccc3)N2[C@@H]1c1ccc(O)cc1)C(=O)OC	0.43	0.108	-0.0973	0.528	-0.806	1.42	1.23	1.34 (inactive)	-0.384	-0.236	0.615	1.06 (inactive)	0.819 (inactive)	-0.567 (inactive)	2.12	-0.913 (inactive)	-0.188	-0.868	-0.608	-0.0514
COCCCNC(=O)C1N=C(c2ccc(OCCCO)cc2)N(c2ccccc2)O1 (stereo not given)	-0.39	0.461	0.0038	0.848	0.872	0.124	0.609	3.02 (inactive)	0.504	0.0176	1.39	0.0302 (inactive)	0.42 (inactive)	-0.779 (inactive)	1.94	0.919 (inactive)	-0.0553	1.08	0.911	-0.0549
COCCOC(=O)N1C(=O)[C@@]2(c3cc(C#CCCO)ccc31)[C@H](c1ccc(OCCO)cc1)N1[C@H](c3ccccc3)[C@H](c3ccccc3)OC(=O)[C@H]1[C@@H]2C(=O)N1CCN(c2ncccn2)CC1	-0.204	-0.0161	-0.0972	0.281	1.33	0.317	1.23	-0.37 (inactive)	0.658	0.0274	1.55	-0.01 (inactive)	0.342 (inactive)	2.94 (inactive)	2.42	-0.0542 (inactive)	-0.123	1.23	1.06	-0.0066
O=C1c2ccccc2[C@@]2(Cc3ccccc3N(CC(F)(F)F)C2=O)[C@H](c2ccc(CO)cc2)N1Cc1ccccc1Cl	-0.351	-0.112	-0.147	-0.0091	0.0933	-0.0415	0.222	-0.163 (inactive)	-0.121	-0.226	1.22	-0.146 (inactive)	-0.172 (inactive)	-1.62 (inactive)	-0.0577	0.0194 (inactive)	-0.159	0.476	-0.0169	-0.118
CCCC[C@H]1OB(O)C[C@H]2C1=C(COc1ccccc1)C[C@H]1C(=O)N(C)C(=O)[C@H]12	-0.32	-0.353	-0.085	0.121	0.85	0.0746	0.462	-0.153 (inactive)	1.2	-0.0754	-0.0361	-0.454 (inactive)	-1.03 (inactive)	-0.861 (inactive)	0.265	-0.632 (inactive)	0.0784	0.231	0.187	-0.0714
